Compound activity as filed in PubChem BioAssay.
Shown are actives, neighbours in structure and some others; about 6.6% of the full set was active somewhere.
MPTP inh: blocks calcium-induced mitochondrial swelling. isolated mouse mitochondria, Ca2+ swelling absorbance, 30 min. inhibition, % at 10 µM. hit rate 1.4% among 360,000. AID 602449;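 active = inhibition of 50% or more, scaled per plate between neutral and stimulator controls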;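 also: 0% = DMSO wells given calcium and 100% = 1 mM EGTA wells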
Beta apoptosis: blocks beta cell apoptosis; AID 435005; protection from apoptosis, % (test concentration not listed); hit rate 0.8% among 300,000; INS-1E cytokine-induced death, ATP luminescence, 48 h; percent of positive-control rescue, neutral wells zero;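 active = Every replicate reaches about 75%, or at least half do and their mean reaches it too, limit read from the data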;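 also: 0% = cytokine-treated negative control wells and 100% = positive control rescue; higher means more ATP so stronger rescue from cytokine killing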
NR3A LBD binder: modulators (binders) of human NR3A ligand-binding domain. AID 1259313. Tm shift relative to glycine control, % at 25 µM. NR3A LBD differential scanning fluorimetry, Tm shift; 0% = protein alone, 100% = glycine-bound protein. hit rate 2.5% among 340,000;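 active = melting temperature shift of at least 10% of the positive control shift, at one fixed dose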
CSC inhib: cancer stem cell inhibition | inhibition, % at 7.5 µM | AID 2717 | cancer stem cell-like cells viability, luminescence | hit rate 1.1% among 300,000; in the data active = inhibition above about 75%; tested in HMLE shEcad cells
Gli-Sufu antag: Gli-Sufu pathway antagonism; hit rate 0.74% among 340,000; inhibition, % at 5 µM; Sufu-KO-LIGHT fibroblasts, Gli luciferase reporter luminescence;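 active = inhibition above about 55%, limit read from the data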;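 also: 0% = DMSO-treated cells and 100% = wells with medium but no cells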
Mdm2 MdmX PPI: inhibitors of human Mdm2/MdmX interaction | O15151+Q00987 | SaOS-2 split-luciferase Mdm2/MdmX complementation, luminescence | inhibition, % at 8 µM | hit rate 3% among 330,000 | AID 485346;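 active = inhibition of at least 50% at 8 µM in the primary screen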
Target sequence (O15151 whole entry, looked up): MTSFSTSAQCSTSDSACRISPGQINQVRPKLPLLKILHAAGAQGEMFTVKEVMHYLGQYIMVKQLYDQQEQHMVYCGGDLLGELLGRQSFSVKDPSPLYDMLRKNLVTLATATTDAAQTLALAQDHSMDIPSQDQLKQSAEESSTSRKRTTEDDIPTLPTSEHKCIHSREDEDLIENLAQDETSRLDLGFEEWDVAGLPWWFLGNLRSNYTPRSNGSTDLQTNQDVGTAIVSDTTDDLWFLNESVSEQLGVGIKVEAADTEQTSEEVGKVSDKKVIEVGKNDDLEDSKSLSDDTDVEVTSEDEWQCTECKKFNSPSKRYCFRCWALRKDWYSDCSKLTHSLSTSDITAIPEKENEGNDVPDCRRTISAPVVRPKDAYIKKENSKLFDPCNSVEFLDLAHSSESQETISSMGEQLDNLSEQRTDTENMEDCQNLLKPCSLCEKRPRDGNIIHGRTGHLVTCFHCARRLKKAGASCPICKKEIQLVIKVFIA
Target sequence (Q00987 whole entry, looked up): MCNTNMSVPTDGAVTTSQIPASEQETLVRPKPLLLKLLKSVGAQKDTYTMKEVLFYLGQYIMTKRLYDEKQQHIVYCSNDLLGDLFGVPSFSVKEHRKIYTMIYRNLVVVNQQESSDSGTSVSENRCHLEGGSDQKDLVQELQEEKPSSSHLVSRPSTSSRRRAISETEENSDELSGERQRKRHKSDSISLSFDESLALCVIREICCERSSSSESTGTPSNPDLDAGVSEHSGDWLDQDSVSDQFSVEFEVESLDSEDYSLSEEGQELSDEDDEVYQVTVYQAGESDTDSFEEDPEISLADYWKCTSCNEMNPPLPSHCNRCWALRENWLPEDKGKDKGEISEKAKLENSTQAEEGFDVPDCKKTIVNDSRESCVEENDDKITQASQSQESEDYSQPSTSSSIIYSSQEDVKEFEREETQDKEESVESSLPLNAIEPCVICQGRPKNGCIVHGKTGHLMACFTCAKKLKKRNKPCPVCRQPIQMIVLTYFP
Mdm2-MdmX conf: confirmation of human Mdm2/MdmX interaction inhibitors; Mdm2-MdmX binding, luminescent assay; inhibition, % at 8 µM; hit rate 55% among 10,000; shares compounds with Mdm2 MdmX PPI; AID 489028; in the data active = inhibition above about 40%
FLuc counter: counter-screen for Mdm2/MdmX inhibitors: full-length luciferase. shares compounds with Mdm2 MdmX PPI. SaOS-2 full-length luciferase counterscreen, luminescence. inhibition, % at 8 µM. hit rate 77% among 6,200. AID 504607;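 active = mean inhibition at 8 µM reaching about 37%, which flags the compound as non-specific, limit read from the data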;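 also: p53-null SaOS-2 cells with luciferase driven by a doxycycline-inducible promoter; compound on cells about two nights before reading with doxycycline added after day one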
MPTP counter: membrane potential counter-screen of mitochondrial pore inhibitors; inhibition, % at 10 µM; isolated mitochondria, Rhodamine 123 fluorescence; shares compounds with MPTP inh; hit rate 78% among 5,000; in the data active = inhibition above about 22%;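 also: 0% = DMSO vehicle and 100% = positive control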
MPTP swell DR: dose response confirmation of mitochondrial permeability transition pore inhibitors; shares compounds with MPTP inh; isolated mitochondria swelling, absorbance; IC50, µM; hit rate 58% among 780; AID 651561; in the data active = IC50 below about 20 µM
MPTP cs DR: counter-screen for mitochondrial permeability transition pore inhibitors, dose response. shares compounds with MPTP inh. isolated mitochondria counterscreen, fluorescence read-out. IC50, µM. hit rate 49% among 780; in the data active = IC50 below about 80 µM
* marks the source's active call; other numbers are inactive results.

How did CCc1ccc(OCC(=O)NC(NC(=S)Nc2ccc(Cl)cc2)C(Cl)(Cl)Cl)cc1 (centres undefined) do in these assays?
MPTP inh: 98.4*; Beta apoptosis: 23.1; NR3A LBD binder: 23.8*; CSC inhib: 4.1; Gli-Sufu antag: 4.6; Mdm2 MdmX PPI: 84.3*; Mdm2-MdmX conf: 92.1*; FLuc counter: 22.0; MPTP counter: 81.1*

What do the screens show for `CC(=O)NCCc1nc2cc(NC(=O)c3cccc([N+](=O)[O-])c3)ccc2n1C`?
MPTP inh: -0.6; Beta apoptosis: 3.9; NR3A LBD binder: 0.1; CSC inhib: -9.8; Gli-Sufu antag: 8.8; Mdm2 MdmX PPI: 12.2

How did CCOC(=O)C1=C(CC)Nc2ccccc2N=C1NC(=O)Nc1ccc(Cl)c(Cl)c1 do in these assays?
MPTP inh: 96.6*; Beta apoptosis: 62.8; NR3A LBD binder: 28.3*; CSC inhib: -3.3; Gli-Sufu antag: -1.9; Mdm2 MdmX PPI: 94.1*; Mdm2-MdmX conf: 80.4*; FLuc counter: 39.2*; MPTP counter: 61.6*

How did O=C(Nc1ccc(S(=O)(=O)N2CCOCC2)cc1)c1cc(-c2cc(Cl)ccc2O)n[nH]1 do in these assays?
MPTP inh: 74.7*; Beta apoptosis: 46.1; NR3A LBD binder: 36.2*; CSC inhib: 94.0*; Gli-Sufu antag: 6.9; Mdm2 MdmX PPI: 86.6*; Mdm2-MdmX conf: 79.3*; FLuc counter: 39.3*; MPTP counter: 61.3*

What do the screens show for `COc1ccccc1NS(=O)(=O)c1cccc(NC(=O)Nc2ccc(Cl)cc2)c1`?
MPTP inh: 82.8*; Beta apoptosis: 47.2; NR3A LBD binder: 17.8*; Gli-Sufu antag: -12.8; Mdm2 MdmX PPI: 93.8*; Mdm2-MdmX conf: 42.6*; FLuc counter: 69.2*; MPTP counter: 71.8*

Results for COc1ccc(/C=N/Nc2cc(N3CCCC3)nc(N3CCCC3)n2)cc1 ?
MPTP inh: 77.2*; Beta apoptosis: 56.1; NR3A LBD binder: 3.2; CSC inhib: 91.7*; Gli-Sufu antag: 36.8; Mdm2 MdmX PPI: 77.1*; Mdm2-MdmX conf: 20.4; MPTP counter: 81.8*

How did CCCC(=O)NC(NC(=S)Nc1ccc(N=Nc2ccccc2)cc1)C(Cl)(Cl)Cl (centres undefined) do in these assays?
MPTP inh: 102.9*; Beta apoptosis: 109.0*; NR3A LBD binder: 21.6*; CSC inhib: 119.1*; Gli-Sufu antag: 35.6; Mdm2 MdmX PPI: 86.2*; Mdm2-MdmX conf: 89.1*; FLuc counter: 32.4; MPTP counter: 61.6*

What do the screens show for `Cc1c(CCOC(=O)CC23CC4CC(CC(C)(C4)C2)C3)sc[n+]1CC(=O)c1ccccc1`?
MPTP inh: 68.0*; Beta apoptosis: 24.4; NR3A LBD binder: -4.0; CSC inhib: 99.6*; Gli-Sufu antag: 15.6; Mdm2 MdmX PPI: 53.7*; Mdm2-MdmX conf: 13.6; MPTP counter: 23.9*

Results for O=C(Nc1cccc(S(=O)(=O)N2CCCCC2)c1)Nc1ccc(Cl)cc1Cl ?
MPTP inh: 84.9*; Beta apoptosis: 29.4; NR3A LBD binder: 9.7; CSC inhib: 64.8; Gli-Sufu antag: -5.5; Mdm2 MdmX PPI: 88.5*; Mdm2-MdmX conf: 39.5; MPTP counter: 72.8*

How did COc1cccc(-c2nc(NC(C)(C)C)c3ccccc3n2)c1O do in these assays?
MPTP inh: 16.1; Beta apoptosis: 6.3; NR3A LBD binder: -5.9; CSC inhib: 1.1; Gli-Sufu antag: 22.0; Mdm2 MdmX PPI: 47.5

What do the screens show for `COCCNC(=O)C1(C)CCCN(C(=O)c2cc(F)ccc2C)C1` (centres undefined)?
MPTP inh: 0.6

What do the screens show for `N#C/C(=C/c1cn(-c2ccccc2)nc1-c1cccc(OCc2ccc(F)cc2)c1)C(=O)NCCCn1ccnc1`?
MPTP inh: 54.1*; Beta apoptosis: -1.2; NR3A LBD binder: -7.0; CSC inhib: 99.5*; Gli-Sufu antag: -1.5; Mdm2 MdmX PPI: 51.7*; Mdm2-MdmX conf: 29.6; MPTP counter: -8.2; MPTP swell DR: >100; MPTP cs DR: >80

Results for Cc1ccsc1CN(C)C(=O)CN1C(=O)NC(c2ccccc2)(c2ccccc2)C1=O ?
MPTP inh: -0.8; Beta apoptosis: -8.2; NR3A LBD binder: -1.2; Gli-Sufu antag: -5.1; Mdm2 MdmX PPI: 20.3

What do the screens show for `COc1cc(OC)cc(-c2c(C#Cc3ccsc3)c3cc(-c4ccc(CN5CCOCC5)cc4)ccc3n2C)c1`?
MPTP inh: 0.3; Beta apoptosis: 1.8; NR3A LBD binder: 0.3; CSC inhib: 15.2; Gli-Sufu antag: 15.6; Mdm2 MdmX PPI: 7.1

What do the screens show for `CC1(C)CC(N=Cc2c(O)n(Cc3ccc4c(c3)OCO4)c(=O)c3ccccc23)CC(C)(C)N1`?
MPTP inh: 52.7*; Beta apoptosis: 2.3; NR3A LBD binder: -0.4; CSC inhib: -10.1; Gli-Sufu antag: 8.6; Mdm2 MdmX PPI: 93.1*; Mdm2-MdmX conf: 39.5; FLuc counter: 68.9*; MPTP counter: -21.8; MPTP swell DR: 4.9*; MPTP cs DR: >80

How did O=C(NC(Nc1ncc(S(=O)(=O)c2ccc([N+](=O)[O-])cc2)s1)(C(F)(F)F)C(F)(F)F)c1ccc(Cl)cc1 do in these assays?
MPTP inh: 99.7*; Beta apoptosis: 112.6*; NR3A LBD binder: 9.8; CSC inhib: 89.4*; Gli-Sufu antag: 4.6; Mdm2 MdmX PPI: 97.0*; Mdm2-MdmX conf: 95.8*; FLuc counter: 29.5; MPTP counter: 86.8*

What do the screens show for `Cc1ccc(C)c(NCCCCCCCC(=O)O)c1`?
MPTP inh: -0.2

What do the screens show for `Cc1nc(Nc2nc(CSc3ccc(Cl)cc3)cc(=O)[nH]2)nc2ccccc12`?
MPTP inh: -0.5; Beta apoptosis: 15.9; NR3A LBD binder: -0.1; CSC inhib: -35.4; Gli-Sufu antag: 11.2; Mdm2 MdmX PPI: 25.0

Results for COc1cccc(-n2c(SCC(=O)Nc3cc(C)on3)nc3ccccc3c2=O)c1 ?
MPTP inh: 0.5; Beta apoptosis: 1.3; NR3A LBD binder: -1.1; CSC inhib: -3.4; Gli-Sufu antag: 7.4; Mdm2 MdmX PPI: 7.6

What do the screens show for `CCc1cc(Cn2nc(-c3ccccc3)cc2C(=O)NCC2CC2)on1`?
MPTP inh: -1.2; Beta apoptosis: -3.6; NR3A LBD binder: 2.1; CSC inhib: -9.8; Gli-Sufu antag: -21.2; Mdm2 MdmX PPI: 28.4

What do the screens show for `CN(CCCC(=O)Nc1ccc(OC(F)F)cc1)S(=O)(=O)c1ccc(F)cc1`?
MPTP inh: -1.6; Beta apoptosis: 2.6; NR3A LBD binder: -0.4; CSC inhib: -3.3; Gli-Sufu antag: -16.0; Mdm2 MdmX PPI: -13.7

What do the screens show for `CCCCC(=O)Nc1cccc(C(=O)N/N=C/c2ccc(OC)cc2OC)c1`?
MPTP inh: 1.6; Beta apoptosis: 0.4; NR3A LBD binder: 3.6; CSC inhib: -0.4; Gli-Sufu antag: -8.4; Mdm2 MdmX PPI: -13.2
